SMILES strings stand for the structures. Among all 39,000 compounds or so, about 500 (1.3%) were called active. Shown is part of a subset that was picked to be rich in actives.

The test system of the assay is S. aureus RN4220. Description: growth inhibition call (relative growth <= 0.2). Particulars: 50 µM.
In the case of `O=C(CCc1cn(CC(=O)N2CCC3(CC2)C(=O)NCN3c2ccccc2)nn1)NO`, the growth inhibition call was “active”.

For `O=C(CN1CCOCC1)NCC[C@H]1CC[C@@H](NC(=O)c2ccccc2F)[C@H](CO)O1`, the growth inhibition call is “inactive”. For the compound `C[C@@H]1CN([C@H](C)CO)C(=O)c2cc(NS(=O)(=O)c3ccccc3)ccc2O[C@@H](C)CCCCO[C@@H]1CN(C)C(=O)c1ccccc1`, the growth inhibition call was “inactive”. Consider `C[C@@H]1CN([C@H](C)CO)C(=O)c2cc(NC(=O)c3ccncc3)ccc2O[C@@H]1CN(C)Cc1ccncc1`, for which the growth inhibition call was “inactive”. For the compound `C[C@@H]1CN([C@H](C)CO)C(=O)c2cc(NS(=O)(=O)c3cn(C)cn3)ccc2O[C@@H](C)CCCCO[C@@H]1CN(C)CC1CC1`, the growth inhibition call is “inactive”.

Take `NC(=O)c1cc[n+](CC2=C(C(=O)[O-])N3C(=O)C(NC(=O)C(c4ccccc4)S(=O)(=O)[O-])C3SC2)cc1.[Na+]` (stereo not drawn): the growth inhibition call is “inactive”. For the compound `C[C@H]1CC/C=C\[C@H]2O[C@@]34C=CCN(c5ccc6ccccc6c5)C(=O)[C@H]3N(CCCO)C(=O)[C@@H]4[C@@H]2C(=O)O1`, the growth inhibition call is “inactive”.

For the compound `CO[C@H](CN(C)C(=O)C1CCOCC1)[C@@H](C)CN(C(=O)Nc1ccc(C(F)(F)F)cc1)[C@@H](C)CO`, the growth inhibition call was “active”. Consider `Cc1n[nH]c(=S)[nH]c1=O`, for which the growth inhibition call is “inactive”.

With `C[C@@H]1CN([C@@H](C)CO)C(=O)c2cc(NC(=O)C3CCCCC3)ccc2O[C@@H](C)CCCCO[C@H]1CN(C)S(=O)(=O)c1ccc(Cl)cc1`, the growth inhibition call is “inactive”. Turning to `CCC(=O)Nc1ccc(Cl)cc1`, the growth inhibition call is “inactive”. As to `CCCCCOc1ccc([C@H]2C(C(=O)c3ccc4c(c3)OCCO4)=C(O)C(=O)N2Cc2ccco2)cc1`, the growth inhibition call is “inactive”. As for `C[C@H]1CNC(=CC(=O)c2ccccc2)C(=O)N1`, the growth inhibition call was “inactive”. As for `C[C@H](CO)N1C[C@H](C)[C@H](CN(C)S(=O)(=O)c2ccc(Oc3ccccc3)cc2)OCc2cnnn2CCCC1=O`, the growth inhibition call was “inactive”. As for `NC1=CC(=O)c2ccccc2C1=O`, the entry is “inactive”; as for `O=C(C[C@@H]1CC[C@@H]2[C@H](COC[C@H](O)CN2C(=O)Nc2ccc(C(F)(F)F)cc2)O1)NCCc1ccncc1`, “inactive”. For `CC(C)=CCCC1(C)C=Cc2c(O)c3c(c(CC=C(C)C)c2O1)OC12C(=CCCC1C(C)(C)OC2(CC=C(C)C(=O)O)C(=O)O)C3=O` (stereo not drawn), the growth inhibition call is “active”. As to `Cc1cc(-c2nnc(N)o2)nn1C`, the growth inhibition call is “inactive”. Regarding `C[C@@H]1CCCCO[C@H](CN(C)C)[C@H](C)CN([C@@H](C)CO)C(=O)c2cc(NC(=O)CCCN(C)C)ccc2O1`, the growth inhibition call is “inactive”. `c1ccc(CCNc2ccnc3cc4ccccc4cc23)cc1`: the growth inhibition call was “active”. As for `COc1cccc2c1C(=O)c1c(O)c3c(c(O)c1C2=O)C[C@@](O)(C(=O)CO)C[C@@H]3O[C@H]1C[C@H](N)[C@@H](O)[C@H](C)O1`, the entry is “active”; as for `Cc1noc(C)c1NC(=O)N(C)C[C@H]1OCCCC[C@@H](C)Oc2ccc(NC(=O)CCC(F)(F)F)cc2C(=O)N([C@@H](C)CO)C[C@@H]1C`, “inactive”; as for `Cc1noc(C)c1S(=O)(=O)N(C)C[C@@H]1Oc2ccc(NS(C)(=O)=O)cc2CC(=O)N([C@H](C)CO)C[C@H]1C`, “inactive”. As to `NC(=O)N1C(=O)[C@H]2[C@H](C1=O)[C@H]1C=C(CCCO)[C@@H]2[C@H](c2ccc(CN3CCCC3)cc2)N1Cc1sc2ccccc2c1Cl`, the growth inhibition call was “inactive”. As for `CCN(CC)C(=S)SSC(=S)N(CC)CC`, the growth inhibition call is “active”.

On to `Cc1ccc(S(=O)(=O)N(C)C[C@H]2OCCCC[C@H](C)Oc3ccc(NC(=O)NC4CCCCC4)cc3C(=O)N([C@H](C)CO)C[C@@H]2C)cc1`, for which the growth inhibition call is “inactive”. The value for `CO[C@@H]1CN(C)C(=O)c2ccc(NC(=O)c3ccc(F)cc3)cc2OC[C@@H](C)N(C(=O)CN(C)C)C[C@@H]1C` was “inactive”. The value for `Cc1cccc(OC[C@@H](O)CN)c1` was “inactive”; that for `C=CC[C@@H](CC(=O)NCCO)C(=O)NC[C@H](OC(=O)[C@@H](CC=C)CC(=O)OC(C)(C)C)c1ccccc1` was “inactive”. On to `C[C@H](CO)N1C[C@H](C)[C@@H](CN(C)Cc2ccncc2)OCCCC[C@H](C)Oc2ccc(NC(=O)Nc3ccc4c(c3)OCO4)cc2C1=O`, for which the growth inhibition call is “inactive”. Regarding `COc1ccccc1C#Cc1cnc2c(c1)C(=O)N([C@@H](C)CO)C[C@H](C)[C@@H](CN(C)S(=O)(=O)c1cn(C)cn1)O2`, the growth inhibition call was “inactive”. Turning to `C[C@H](CO)N1C[C@H](C)[C@@H](CN(C)CC2CCCCC2)Oc2ccc(NC(=O)Cn3cnnn3)cc2C1=O`, the growth inhibition call is “inactive”. The value for `COc1ccc(C[C@@H](N)C(=O)N[C@@H]2[C@@H](O)[C@@H](n3cnc4c(N(C)C)ncnc43)O[C@@H]2CO)cc1` was “active”; that for `CCCCCCc1nc(-c2cc(C)c(OC)c(C)c2)cc2c1[Si](C(C)C)(C(C)C)O[C@H]2c1ccccc1` was “inactive”; that for `C[C@H](O)C#Cc1cnc2c(c1)C(=O)N([C@H](C)CO)C[C@@H](C)[C@@H](CN(C)Cc1cncnc1)O2` was “inactive”. As to `Cc1c2c(nn1C)CSCc1cc(n(C)n1)CSc1cc(c3ccccc3c1)OCCCc1c(C(=O)O)n(C)c3c-2c(Cl)ccc13`, the growth inhibition call is “active”.

Turning to `Cc1cc2nc3ccc(N(C)C)cc3[s+]c2cc1N.[Cl-]`, the growth inhibition call is “inactive”. For the compound `C[C@@H]1CN([C@H](C)CO)C(=O)c2cccc(NC(=O)c3nc4ccccc4s3)c2O[C@@H]1CN(C)Cc1ccc(Cl)c(Cl)c1`, the growth inhibition call was “inactive”.

`O=C(C[C@H]1C=C[C@H](NC(=O)c2cccc(F)c2)[C@@H](CO)O1)NCCN1CCCC1`: the growth inhibition call is “inactive”. Regarding `C[C@@H]1O[C@@H](O[C@@H]2[C@@H](O)[C@H](OCCc3ccc(O)c(O)c3)O[C@H](COC(=O)/C=C/c3ccc(O)c(O)c3)[C@H]2O)[C@H](O)[C@H](O)[C@H]1O`, the growth inhibition call is “inactive”. Take `CCCCc1oc2ccccc2c1C(=O)c1cc(I)c(OCCN(CC)CC)c(I)c1`: the growth inhibition call is “inactive”. `CC1(C)SC2C(NC(=O)C(C(=O)[O-])c3ccccc3)C(=O)N2C1C(=O)[O-].[Na+].[Na+]` (stereo not drawn): the growth inhibition call is “active”.

Turning to `Cc1ccc(S(=O)(=O)Nc2ccc3c(c2)C(=O)N([C@@H](C)CO)C[C@H](C)[C@@H](CN(C)CC2CCCCC2)OCCCC[C@H](C)O3)cc1`, the growth inhibition call is “inactive”. Take `C[C@@H]1O[C@@H](O[C@@H]2[C@@H](O)[C@H](OCCc3ccc(O)c(O)c3)O[C@H](CO)[C@H]2OC(=O)/C=C/c2ccc(O)c(O)c2)[C@H](O)[C@H](O)[C@H]1O`: the growth inhibition call is “inactive”. As to `COCCOC(=O)N1C(=O)[C@@]2(c3cc(C#CCC(C(=O)OC)C(=O)OC)ccc31)[C@H](C(=O)N1CCCCCCC1)[C@H]1C(=O)O[C@H](c3ccccc3)[C@H](c3ccccc3)N1[C@@H]2c1ccc(O)cc1`, the growth inhibition call is “active”. Take `Cc1ccnc(NC(=O)Cn2cnc3c2c(=O)n(C)c(=O)n3C)c1`: the growth inhibition call was “inactive”. The value for `C[C@@H]1CN([C@@H](C)CO)C(=O)c2cc(NC(=O)C3CCCCC3)ccc2O[C@@H](C)CCCCO[C@H]1CN(C)C(=O)c1ccccc1` was “inactive”; that for `CC(C)[C@H]1CC[C@@H](C)C[C@@H]1NC(=O)c1cccc2ccccc12` was “inactive”. Take `CO[C@H]1C[C@H](O[C@@H]2/C(C)=C/C[C@@H]3C[C@@H](C[C@]4(CC[C@H](C)[C@@H](C5CCCCC5)O4)O3)OC(=O)[C@@H]3C=C(C)/C(=N/O)[C@H]4OC/C(=C\C=C\[C@@H]2C)[C@]43O)O[C@@H](C)[C@@H]1O`: the growth inhibition call is “active”.

Take `CN1C(=O)[C@@]2(c3cc(Cl)ccc31)[C@H](C(=O)O)[C@H]1C(=O)O[C@H](c3ccccc3)[C@H](c3ccccc3)N1[C@@H]2c1ccc(F)cc1`: the growth inhibition call was “active”. As for `C[C@@H]1CN([C@@H](C)CO)S(=O)(=O)c2ccc(Br)cc2O[C@H]1CN(C)S(=O)(=O)c1ccc(F)cc1`, the growth inhibition call is “inactive”. As for `Cn1c(-c2ccccc2)c[nH]c1=S`, the entry is “inactive”; as for `C[C@@H]1CN([C@@H](C)CO)C(=O)c2cc(NC(=O)Nc3ccc(F)cc3)ccc2O[C@@H](C)CCCCO[C@@H]1CN(C)Cc1ccccc1`, “inactive”; as for `CCCNC(=O)N1C[C@H](O)COC[C@@H]2O[C@H](CC(=O)N3CCN(C)CC3)CC[C@H]21`, “inactive”. With `C#CCOc1ccc(-c2c(C(=O)NC3CCCCC3)oc(OC)c2S(=O)(=O)c2ccc(Cl)cc2)cc1`, the growth inhibition call was “inactive”. Consider `Cc1noc(C)c1NC(=O)Nc1ccc2c(c1)C(=O)N([C@H](C)CO)C[C@@H](C)[C@H](CN(C)C(=O)Nc1cccc3ccccc13)O2`, for which the growth inhibition call was “inactive”.

Regarding `Cc1ccc(-c2ccc3c(c2)O[C@H](CN(C)C(=O)NC(C)C)[C@@H](C)CN([C@@H](C)CO)S3(=O)=O)cc1`, the growth inhibition call is “inactive”. The value for `O=C(N[C@@H](c1ccc(-c2ccccc2)cc1)c1cnccn1)C1CCN(Cc2ccc(Cl)c(Cl)c2)CC1` was “inactive”; that for `CC1(C)SC2C(NC(=O)C(NC(=O)N3CCNC3=O)c3ccccc3)C(=O)N2C1C(=O)[O-].[Na+]` (stereo not drawn) was “active”; that for `Cc1cc2nc(C(=O)NC[C@H]3CCCS(=O)(=O)C3)cc(-c3ccccc3Cl)c2c(C)c1-c1ccncc1` was “inactive”. Take `C[C@@H]1CCCCO[C@H](CN(C)C(=O)CCCN(C)C)[C@@H](C)CN([C@H](C)CO)C(=O)c2cc(N(C)C)ccc2O1`: the growth inhibition call was “inactive”. As for `C[C@@H](N)c1ccc(F)cc1F`, the entry is “inactive”.

For the compound `COCCNC(=O)C[C@@H]1C[C@H]2c3cc(NS(C)(=O)=O)ccc3O[C@H]2[C@@H](CO)O1`, the growth inhibition call was “inactive”. For the compound `C[C@@H]1CCCCO[C@H](CN(C)C(=O)Nc2ccc(C(F)(F)F)cc2)[C@@H](C)CN([C@H](C)CO)C(=O)c2cc(NC(=O)Cc3ccccc3)ccc2O1`, the growth inhibition call is “inactive”. On to `CCn1cc(C(=O)O)c(=O)c2cnc(N3CCCC3)nc21`, for which the growth inhibition call was “inactive”.

For the compound `Cc1ccc(-n2cnc3cc(NCc4cccs4)ccc32)cc1`, the growth inhibition call was “inactive”. For `COCCNC(=O)c1cn(C)nc1OC`, the growth inhibition call was “inactive”. Take `Cc1ccc(S(=O)(=O)N(C)C[C@@H]2OCCCC[C@@H](C)Oc3ccc(NS(C)(=O)=O)cc3C(=O)N([C@H](C)CO)C[C@@H]2C)cc1`: the growth inhibition call is “inactive”. In the case of `CC[C@H](C)[C@H]1O[C@]2(C=C[C@@H]1C)C[C@@H]1C[C@@H](C/C=C(\C)[C@@H](O[C@H]3C[C@H](OC)[C@@H](O[C@H]4C[C@H](OC)[C@@H](NC(C)=O)[C@H](C)O4)[C@H](C)O3)[C@@H](C)/C=C/C=C3\CO[C@@H]4[C@H](O)C(C)=C[C@@H](C(=O)O1)[C@]34O)O2`, the growth inhibition call was “inactive”. As for `O=C(CCCCCCC(=O)Nc1ccccc1)NO`, the entry is “inactive”; as for `C[C@H](CO)N1C[C@H](C)[C@H](CN(C)S(=O)(=O)c2ccccc2)OCCCC[C@H](C)Oc2ccc(NS(=O)(=O)c3cn(C)cn3)cc2C1=O`, “inactive”; as for `Cc1nn(C)c2c1[C@@H](c1ccc(C(F)(F)F)cc1)C(C#N)C(=N)O2` (stereo partly drawn), “inactive”.

For `CCCNC(=O)N1C[C@@H](O)COC[C@H]2O[C@@H](CC(=O)N3CCN(C)CC3)CC[C@@H]21`, the growth inhibition call is “inactive”.

The values above are taken from the antibiotic and cytotoxicity screens of Wong et al. (2023).
